Laboratory results from PubChem BioAssay (Tox21).
A number with no mark means an inactive call. Inconclusive results are not listed. Where a call stands in place of a potency, no number is given. Calls of active or inactive are those of the source. Calls come from the whole dose curve; as a rule, active = well fitted curve in the direction sought with a large enough effect in the repeat runs; inconclusive = weak or mixed curves; inactive = no such curve, though single readings can be large; an effect the other way counts as inactive or inconclusive.

Key:
[1] = qHTS RealTime-Glo MT Cell Viability Assay in HepG2 cells - 24 hour (AID 1224867); note: nearly all actives have a fitted effect of over 50% in size
Outline: (§1)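 Cell number in HepG2 cultures estimated from NanoLuc luminescence generated by metabolic reduction of a prosubstrate by living cells. The homogeneous, nonlytic format allowed repeated reads at 0, 8, 16, 24, 32 and 40 h of compound exposure.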

[2] = qHTS RealTime-Glo MT Cell Viability Assay in HEK293 cells - 32 hour (AID 1224868); note: top concentration of the series differs between compounds; nearly all actives have a fitted effect of over 50% in size
Outline: (§2)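 Homogeneous bioluminescent viability format in HEK293 cells (600 cells/well). Following 5 h at 37 C/5% CO2, 23 nL compound was pintooled; the signal was measured repeatedly during 40 h incubation.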

[3] = A CellTox Green Cytotoxicity Assay to monitor cytotoxicity in HEK293 cells - 0 hour (AID 1224869); note: nearly all actives have a fitted effect of over 50% in size
Outline: (§3)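 Real-time, in one plate: 600 HEK293 cells/well with dead-cell DNA dye, pinned compound after 5 h, 37 C incubation over 40 h; viable cells give no appreciable fluorescence.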

[4] = qHTS RealTime-Glo MT Cell Viability Assay in HepG2 cells - 40 hour (AID 1224870); note: nearly all actives have a fitted effect of over 50% in size
Outline: (§4)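 Real-time viability: cells seeded at 600 per well together with NanoLuc and cell-permeant prosubstrate, compounds added after 5 h incubation. Luminescence tracked at 0, 8, 16, 24, 32 and 40 h of exposure.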

[5] = A CellTox Green Cytotoxicity Assay to monitor cytotoxicity in HEK293 cells - 40 hour (AID 1224871); note: nearly all actives have a fitted effect of over 45% in size
Outline: as §3

[6] = qHTS RealTime-Glo MT Cell Viability Assay in HEK293 cells - 16 hour (AID 1224872)
Outline: as §2

[7] = qHTS RealTime-Glo MT Cell Viability Assay in HepG2 cells - 8 hour (AID 1224873); note: nearly all actives have a fitted effect of over 55% in size
Outline: as §4

[8] = qHTS RealTime-Glo MT Cell Viability Assay in HEK293 cells - 40 hour (AID 1224874); conditions: RealTime-Glo luminescence; max response: active compounds read low; note: nearly all actives have a fitted effect of over 50% in size
Outline: (§5)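 Kinetic, non-lysing viability readout. Seed HEK293 (600/well) with reagent, incubate 5 h at 37 C/5% CO2, pin 23 nL compound in DMSO, incubate at 37 C, read luminescence at 0, 8, 16, 24, 32, 40 h.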

[9] = A CellTox Green Cytotoxicity Assay to monitor cytotoxicity in HEK293 cells - 24 hour (AID 1224875); note: series mostly up to about 77 µM; nearly all actives have a fitted effect of over 45% in size
Outline: as §3

[10] = A CellTox Green Cytotoxicity Assay to monitor cytotoxicity in HepG2 cells - 16 hour (AID 1224876); note: nearly all actives have a fitted effect of over 45% in size; note: potency is the fitted concentration of half-maximal effect
Outline: (§6)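 Cytotoxicity was tracked as dead-cell DNA fluorescence in HepG2 cells treated with test compounds at 37 C; each time-point value comes from one kinetic series spanning 0, 8, 16, 24, 32 and 40 h.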

[11] = A CellTox Green Cytotoxicity Assay to monitor cytotoxicity in HepG2 cells - 24 hour (AID 1224878); note: nearly all actives have a fitted effect of over 45% in size; note: potency is the fitted concentration of half-maximal effect
Outline: as §6

[12] = A CellTox Green Cytotoxicity Assay to monitor cytotoxicity in HepG2 cells - 40 hour (AID 1224879); note: nearly all actives have a fitted effect of over 40% in size
Outline: as §6

[13] = qHTS RealTime-Glo MT Cell Viability Assay in HEK293 cells - 0 hour (AID 1224880)
Outline: as §5

[14] = A CellTox Green Cytotoxicity Assay to monitor cytotoxicity in HEK293 cells - 32 hour (AID 1224881); note: nearly all actives have a fitted effect of over 40% in size
Outline: as §3

[15] = A CellTox Green Cytotoxicity Assay to monitor cytotoxicity in HepG2 cells - 32 hour (AID 1224883); note: nearly all actives have a fitted effect of over 50% in size
Outline: as §6

[16] = A CellTox Green Cytotoxicity Assay to monitor cytotoxicity in HEK293 cells - 8 hour (AID 1224884); note: nearly all actives have a fitted effect of over 35% in size; note: potency is the fitted concentration of half-maximal effect
Outline: as §3

[17] = qHTS RealTime-Glo MT Cell Viability Assay in HepG2 cells - 16 hour (AID 1224885); note: nearly all actives have a fitted effect of over 50% in size
Outline: as §1

[18] = qHTS RealTime-Glo MT Cell Viability Assay in HepG2 cells - 32 hour (AID 1224877); note: nearly all actives have a fitted effect of over 55% in size
Outline: as §1

[19] = A CellTox Green Cytotoxicity Assay to monitor cytotoxicity in HepG2 cells - 0 hour (AID 1224882); note: nearly all actives have a fitted effect of over 35% in size; note: potency is the fitted concentration of half-maximal effect
Outline: as §6

| SMILES | outcome [1] | Potency [2] | Potency [3] | outcome [4] | Potency [5] | Potency [6] | outcome [7] | max response [8] | Potency [9] | Potency [10] | Potency [11] | Potency [12] | outcome [13] | Potency [14] | Potency [15] | Potency [16] | outcome [17] | outcome [18] | Potency [19] |
| --- | --- | --- | --- | --- | --- | --- | --- | --- | --- | --- | --- | --- | --- | --- | --- | --- | --- | --- | --- |
| CC(=O)c1ccc(OCC(=O)N2CCCCC2)cc1 | inactive | inactive | inactive | inactive | inactive | inactive | inactive | 1.3% | inactive | inactive | inactive | inactive | inactive | inactive | inactive | inactive | inactive |  |  |
| CCN1CN(CC)CN(CC)C1 | inactive | inactive | inactive | inactive | inactive | inactive | inactive | 4.59% | inactive | inactive |  | inactive | inactive | inactive | inactive | inactive | inactive | inactive | inactive |
| Nc1cc(S(=O)(=O)O)ccc1S(=O)(=O)O | inactive | inactive | inactive | inactive | inactive | inactive |  | 21% | inactive | inactive | inactive | inactive | inactive | inactive | inactive | inactive | inactive | inactive | inactive |
| COC(=O)CCC(=O)O | inactive | inactive | inactive | inactive | inactive | inactive | inactive | 8.17% | inactive | inactive | inactive |  | inactive | inactive | inactive | inactive | inactive | inactive |  |
| C1=C\CC/C=C\CC/1 | inactive | inactive | inactive | inactive | inactive | inactive |  | 16.6% | inactive | inactive | inactive | inactive | inactive | inactive | inactive | 4.07 µM (active) |  | inactive | inactive |
| O=S(=O)(O)CCO | inactive | inactive | inactive | inactive | inactive | inactive | inactive | -10.5% | inactive | inactive | inactive | inactive | inactive | inactive | inactive | inactive |  |  |  |
| Nc1cc(C(=O)O)ccc1Cl | inactive | inactive | inactive | inactive | inactive | inactive | inactive | 6.48% | inactive | inactive | inactive | inactive | inactive | inactive | inactive | inactive | inactive |  | inactive |
| NS(=O)(=O)c1ccc(Cl)c(S(N)(=O)=O)c1 | inactive | inactive | inactive | inactive | inactive | inactive | inactive | 13.4% | inactive |  | inactive | inactive | inactive | inactive | inactive | inactive | inactive | inactive | inactive |
| CCCCC(CC)CNC(=O)CC(C)OC(=O)CCC(=O)O (configuration not stated) | inactive | inactive | inactive | inactive | inactive | inactive |  | 3.69% | inactive | 23.9 µM (active) | 26.8 µM (active) |  | inactive | inactive |  | inactive | inactive | inactive | 26.8 µM (active) |
| CC(C)c1ccccc1O | inactive | inactive | inactive | inactive | inactive | inactive | inactive | 12.5% | inactive | inactive |  | inactive | inactive | inactive | inactive | inactive | inactive | inactive |  |
| COc1ccc(OC)c(NC(=O)CC(C)=O)c1 | inactive | inactive | inactive | inactive | inactive | inactive | inactive | 2.24% | inactive |  | inactive | inactive | inactive | inactive | inactive | inactive | inactive |  | inactive |
| Nc1ccnc(=O)[nH]1 | inactive | inactive | inactive | inactive | inactive | inactive |  | 4.83% | inactive | inactive | inactive | inactive | inactive | inactive | inactive |  | inactive |  |  |
| COc1ccc(/C=N/NC(=O)c2ccncc2)cc1OC | inactive | inactive | inactive | inactive | inactive | inactive | inactive | -6.3% | inactive |  | inactive | inactive | inactive | inactive | inactive | inactive | inactive |  | inactive |
| C=C(C)C(=O)OC1CC(C)CC(C)(C)C1 (configuration not stated) | inactive | inactive | inactive | inactive | inactive | inactive |  | 3.29% | inactive |  | inactive |  | inactive | inactive |  | inactive | inactive | inactive | inactive |
| O=c1cc(O)c(Cl)c[nH]1 | inactive | inactive | inactive | inactive | inactive | inactive | inactive | 4.88% | inactive |  | inactive | inactive | inactive | inactive | inactive | inactive | inactive | inactive | inactive |
| CCCCCCCC/C=C\CCCCCCCC(=O)OC[C@@H](O)[C@H]1OC[C@H](O)[C@H]1O | inactive | inactive | inactive | inactive | inactive | inactive |  | 7.57% | inactive | inactive | inactive | inactive | inactive | inactive | inactive | inactive | inactive | inactive | inactive |
| O=C1CC[C@H](C(=O)N2CCCCC2)N1 | inactive | inactive | inactive | inactive |  | inactive | inactive | -2.81% | inactive | inactive | inactive | inactive | inactive | inactive | inactive | inactive | inactive | inactive |  |
| CCCCCC(=O)OCC | inactive | inactive | inactive | inactive | inactive | inactive | inactive | 5.39% | inactive | inactive | inactive | inactive | inactive | inactive | inactive | inactive | inactive |  | inactive |
| Cc1ccc2c(c1)c1c3n2CCNC3CCC1 (configuration not stated) | inactive | inactive | inactive | inactive | inactive | inactive | inactive | 0.813% | inactive | inactive |  | inactive | inactive | inactive | inactive | inactive | inactive |  | inactive |
| CCC(C)N (configuration not stated) | inactive | inactive | inactive | inactive | inactive | inactive | inactive | -5.31% | inactive |  |  | inactive | inactive | inactive | inactive | inactive | inactive | inactive | inactive |
| CCCCCCCCCCCCC | inactive | inactive | inactive | inactive | inactive | inactive | inactive | 7.99% | inactive |  |  | inactive | inactive | inactive | inactive | inactive | inactive |  | inactive |
| Cc1nc([N+](=O)[O-])cn1-c1ccc([N+](=O)[O-])cc1 | inactive | inactive | inactive | inactive | inactive | inactive | inactive | 4.25% | inactive | inactive |  | inactive | inactive | inactive | inactive | inactive | inactive | inactive |  |
| Cc1ccc(C(=O)C(=O)O)cc1C | inactive | inactive | inactive | inactive | inactive | inactive | inactive | -0.829% | inactive | inactive | inactive | inactive | inactive |  | inactive | inactive | inactive |  | inactive |
| Cc1cc(C)cc([N+](=O)[O-])c1 | inactive | inactive | inactive | inactive | inactive | inactive | inactive | -13.7% | inactive | inactive | 55.6 µM (active) |  | inactive | inactive |  | inactive | inactive |  | inactive |
| C=CC(C)(O)CC/C=C(\C)CC (configuration not stated) | inactive | inactive | inactive | inactive | inactive | inactive | inactive | 5.46% | inactive | inactive |  |  | inactive | inactive | inactive | inactive | inactive | inactive | inactive |
| CC(C)=CC(C)(C)C | inactive | inactive | inactive | inactive |  | inactive | inactive | 6.16% | inactive | inactive |  | inactive | inactive | inactive | inactive | inactive |  | inactive | inactive |
| C=C[C@@H](C)CCC=C(C)C | inactive | inactive | inactive | inactive | inactive | inactive |  | 9.85% | inactive | inactive |  | inactive | inactive | inactive | inactive | inactive | inactive | inactive | inactive |
| COC(OC)C(C)c1ccccc1 (configuration not stated) | inactive | inactive | inactive | inactive | inactive | inactive | inactive | 5.02% | inactive |  | inactive | inactive | inactive | inactive | inactive | inactive | inactive | inactive |  |
| O=S1(=O)CCCC1 | inactive | inactive | inactive | inactive | inactive | inactive | inactive | 9.26% | inactive |  | inactive | inactive | inactive | inactive | inactive | inactive |  | inactive |  |
| CCCCCCCC[Si](OCC)(OCC)OCC | inactive | inactive | inactive | inactive | inactive | inactive | inactive | 0.929% | inactive | inactive | inactive | inactive | inactive | inactive | inactive | inactive | inactive |  |  |
